# From ChEMBL document CHEMBL4513216, “Probing the Open Global Health Chemical Diversity Library for Multistage-Active Starting Points for Next-Generation Antimalarials” (ACS Infect Dis, 2020)
# Hit rate of the full screen: of about 69,000 compounds, about 8,600 (12%) showed an effect of 50% or more. For the sample, strong results were picked, then their nearest neighbours and some compounds at random.
# Test system: Plasmodium berghei
# Test: Screen against P. berghei liver stage (PbLuc), transformed with Luciferase, at 10uM
# Format: functional, HepG2
# Settings: tested at 10 uM
row,SMILES,INHIBITION [%]
1,CCN(Cc1cccc(C)c1)Cn1nc(C)c2c(C)onc2c1=O,49.8
2,N#Cc1ccc(CNc2ncc(C#N)cc2Cl)cc1,20.1
3,Cc1nc(NC2CC(C)(C)NC(C)(C)C2)c2c(n1)c(C)nn2C,-7.83
4,CCCc1nnc(N2CCC3(CCC(=O)N(C)C3)CC2)o1,47.2
5,Cc1nc2cc(F)ccc2cc1C(=O)N1CCN(CC(C)O)CC1 (stereo unspecified),-11.5
6,COc1cccc(C(=O)N2C[C@@H](CN(C)CCO)[C@@H](CO)C2)c1C,20.6
7,COCCOCC(=O)N1C[C@@H]2CC[C@H](Oc3cccc(F)c3)[C@@H]2C1,-71.9
8,CC(=O)c1cc2ncc(C(=O)NC3CCCC3)cc2[nH]1,8.52
9,CCOCCCNC(=O)C1CCC(=O)N(CCc2ccc(Cl)cc2)C1 (stereo unspecified),16.3
10,Cc1ccc(N(CCC#N)C(=O)CN2CCCC2c2ccsc2)cc1 (stereo unspecified),3.45
11,Cn1ncnc1CNc1ccc2c(c1)N(C(=O)OC(C)(C)C)CCC2,52.4
12,COCCN1CCN(CC(=O)N(C)Cc2ccsc2)CC1C (stereo unspecified),-39.2
13,CCN(CC)C1COc2c(cc(Br)c(C)c2Br)C1=O (stereo unspecified),5.56
14,CCN(Cc1noc(C2CCC2)n1)C(=O)CCc1cc2n(n1)CCNC2,11.9
15,CCc1nsc(N2CCCN(CC(=O)N(C)C3CC3)CC2)n1,39.3
16,CN1[C@H](CN2CCCC2)C[C@@H]2CN(Cc3ccoc3)CC[C@@H]21,-14.3
17,Cc1cccc(C(=O)N2CC(Cc3nccc4ccn(C)c34)C2)n1,-23.8
18,CC(NC(=O)Cc1cccs1)(C(N)=O)c1cccc(Cl)c1 (stereo unspecified),60
19,CCCN(C(=O)c1cnccn1)c1nc2c(s1)CCc1c-2cnn1C,29.2
20,c1cnc(Nc2ccc(C3CCCCN3Cc3ccncc3)cn2)nc1 (stereo unspecified),23.3
21,CCc1ccc(CCC(=O)N2CCC(=O)Nc3cccnc32)cc1,70.3
22,C1CC(c2noc(C3CC3)n2)N(Cc2nnc(C3CC3)o2)C1 (stereo unspecified),15.75

row,SMILES,INHIBITION [%]
1,Cc1c(C(=O)O)cnn1-c1ccc(-c2nc(C(C)C)no2)cn1,-44.7
2,c1ccc2oc(CN3CCCCC3Cn3cncn3)nc2c1 (stereo unspecified),55.4
3,COC[C@@]12CCO[C@@H]1CCN(Cc1ccc(C)s1)C2,55.7
4,Cc1cc(C(F)(F)F)nn1C(C)C(=O)Nc1ccc(Cl)cn1 (stereo unspecified),47.4
5,Cn1ccc(NCc2cc3cc(F)ccc3o2)n1,-18
6,O=C(NCCC1COc2ccccc2O1)c1ccc(-c2cc[nH]n2)nc1 (stereo unspecified),-21.6
7,CCN(CCn1c(=O)oc2ccccc21)CC1CCOCC1,64.9
8,CN(CCn1ccnc1-c1ccccn1)S(C)(=O)=O,-36
9,CN(C)C(=O)CC1CC2(CCN(Cc3cccs3)CC2)c2ccccc21 (stereo unspecified),45.2
10,CCc1nc(CNC2CCN(c3ccc(OC)cc3)CC2)cs1,34
11,Cc1ncsc1CCN(C)C(=O)CN1C(=O)OC[C@@H]1c1ccccc1,66.5
12,CCn1cc(NC(=O)c2cc(C)nc(N3CCOCC3)n2)cn1,15.35
13,Cc1ccc(CN2CCOC3(COCCN(S(C)(=O)=O)C3)C2)o1 (stereo unspecified),15.4
14,COc1ccc(CN2CC[C@H]3[C@H]2CC(=O)N3Cc2cccc(C)n2)cc1,-31.9
15,CC(=O)N1CCC(c2c(CN(C)C)cnc3cc(C)nn23)CC1,-0.8
16,CC(C)(CN1CCC2(CCNCC2)CC1)N1CCOCC1,-22.1
17,Cc1nc(C2CCCN2C(=O)Cc2ccc(F)cc2)nc(O)c1C (stereo unspecified),-10.5
18,CCn1cc(Br)c(C(=O)NCc2cnn(C)c2)n1,-13.2
19,OC1(CNCc2noc(Cc3ccccc3)n2)CCCNC1 (stereo unspecified),26
20,CCc1nc(C)cc(N2CCN(C(=O)[C@@H]3C[C@H]4C=C[C@@H]3C4)CC2)n1,-2.09
21,CN(C)CCN1CCOCC2(CCCN(C(=O)c3ccccn3)C2)C1 (stereo unspecified),54.7
22,CC(C)(C)CN[C@@H]1CO[C@H](CNC(=O)Nc2ccccc2)[C@H]1O,41.1

row,SMILES,INHIBITION [%]
1,Cc1nn(COc2cccc(F)c2)c(C)c1NC(=O)C1CC1,46.6
2,Cc1nc(CCN2CCC(Oc3ccccc3F)CC2)cs1,42.5
3,COc1ccc(Cl)cc1NCc1nc2[nH]c(C)c(C)c(=O)n2n1,16
4,Cc1ccc(CC(=O)N2CCCC(n3ccnc3C(C)C)C2)cn1 (stereo unspecified),-9.19
5,Cc1cc(C(=O)N2CCN(C(=O)CCC3CCCCC3)CC2)n(C)n1,56.5
6,COc1cc(C(C)=O)ccc1OCC(=O)c1cccn1C,41.3
7,c1cc(CNc2cnc(C3CCCN3)cn2)ccn1 (stereo unspecified),3.03
8,CC(=O)N1CCC2(CCN(Cc3ccc(Cl)c(C(F)(F)F)c3)CC2)C1,73
9,Cn1nc(C2CN(C(=O)c3cccnc3)C2)c2nccnc21,32.8
10,COc1cc(C2c3c(n[nH]c3C)N=C3COC(=O)C32)cc(Br)c1O (stereo unspecified),62.3
11,COc1ccc(C2CCCN2C(=O)NCCCn2cccn2)cc1 (stereo unspecified),56
12,CCN1CC(CN(C)Cc2nc(-c3ccc(C)o3)oc2C)CC1=O (stereo unspecified),34.2
13,CCc1c(C(=O)O)nnn1-c1cc(C)ccc1C,-7.83
14,CCc1nnc(Nc2cccc(C3CCN(CC4CC4)CC3)n2)s1,14.7
15,Cc1cccc(OCCNC(=O)Cn2ccc(C)cc2=O)c1,28.7
16,CN(C)c1ncc(-c2cncnc2)c(C2CNCCO2)n1 (stereo unspecified),20.6
17,CCNC(=O)[C@@H]1C[C@@H](N)CN1C(=O)Cc1cc(C)ccc1C,11.2
18,Cc1cnn(CC2CN(c3ncnc4ccsc34)CCO2)c1 (stereo unspecified),83.7
19,CCOCC1CN(Cc2ccoc2)Cc2nn(C)cc21 (stereo unspecified),16.8
20,O=S(=O)(CCNC1CCc2ncnn2C1)c1ccc(Cl)cc1 (stereo unspecified),21.5
21,Cc1ccc(Cn2nc(C)c3c(C(=O)O)c(Cl)c(C)nc32)cc1,3.52
22,NC(=O)CCCNC(=O)Cc1csc(Cc2ccccn2)n1,46.6

row,SMILES,INHIBITION [%]
1,Cc1noc(C)c1-c1n[nH]c2c1CN(S(=O)(=O)c1ccsc1)CC2,39.4
2,CC(Nc1cccc2c1OCCO2)C(=O)Nc1ccc(S(N)(=O)=O)cc1 (stereo unspecified),-24.9
3,CN(C)CCCNC(=O)c1cnc(Cc2ccc(F)cc2)s1,73.1
4,CCn1ccnc1CN1CCCC(CO)(Cc2cccc(OC)c2)C1 (stereo unspecified),23.7
5,O=S(=O)(NCC1CCN(CCN2CCOCC2)C1)c1ccccc1F (stereo unspecified),47.1
6,CCNC(=O)C1CCN(c2cc(-c3ccccc3F)nc3ccnn23)C1 (stereo unspecified),53.3
7,CC(C)N(C)CCNC(=O)N1CCN(Cc2ccon2)CC1,-0.514
8,COC(=O)c1cccc(C(=O)N(C)Cc2cccc(O)c2)c1,7.44
9,CCn1cnnc1CNC(=O)N1CCCC1,-3.2
10,COCCN(Cc1cccs1)c1nc(CCN)nc2ccccc12,-17.3
11,CC(C)CNC(=O)[C@H]1C[C@H]2CN(C(=O)NCCc3ccccc3)C[C@@H]1O2,20.5
12,O=C(O)Cc1cccc(-n2ccnc2-c2ccc(F)c(Cl)c2)c1,-10.5
13,COc1cc(-c2cc(C3CCOC3)c(C#N)c(N)n2)ccc1O (stereo unspecified),53
14,O=C(NC[C@H]1OC[C@@H](NC2CCCC2)[C@@H]1O)C1CCCC1,30.5
15,CC(C)NC(=O)c1cc2c(s1)CCN2c1ncccn1,-21.3
16,COc1ccc(NC(=O)NCc2ccnc(N(C)C)c2)cn1,-15.1
17,O=C(NCCc1nccs1)c1n[nH]c2c1CCC2,-147
18,COc1ccc(C(C(=O)O)N2CCC(Cn3cccn3)CC2)c(OC)n1 (stereo unspecified),-40
19,CCc1nccn1C1CCCN(C(=O)c2ccc3c(c2)OCCO3)C1 (stereo unspecified),52.5
20,CC(=O)NCC(=O)N1CCn2cc(CN3CCCCC3)nc2C1,68.8
21,O=C(COc1ccccc1F)N1CCCCC1c1ccn2ccnc2n1 (stereo unspecified),63.4
22,C1CCc2nnc(CNc3nc(C4CC4)nc4c3CCNCC4)n2CC1,3.06

row,SMILES,INHIBITION [%]
1,CN(C)c1nccc(C2CCN(C3CCCCC3O)CC2)n1 (stereo unspecified),27.6
2,Cc1cc(C(F)(F)F)nc(CNc2nc(C)nc3c2cnn3C)n1,19.4
3,COc1ccccc1CN1CC(OC)CN(C(=O)CC(C)C)CC1=O (stereo unspecified),4.82
4,Cc1ccccc1C1CCN(CCn2cc(-c3nccn3C)nn2)C1 (stereo unspecified),28
5,COCC(=O)N1CC[C@H]2[C@H]1CCN2CC(C)C,52.6
6,CCn1c(CN(C)C)nnc1C1CCN(Cc2cccc(F)c2F)CC1,25
7,CCCOc1cccc(OCc2ccon2)c1,91.3
8,Cc1cc(C2CCCCN2C(=O)c2cccn2C)nc2nccn12 (stereo unspecified),18.3
9,Cc1ccsc1-c1nnc(C2CCN(Cc3ccc(F)cc3)CC2)o1,68.2
10,CC(=O)c1cccc(NC(=O)NCCc2nnc[nH]2)c1,66.5
11,CN(C)c1nccc(N(C)C2CCCCC2)n1,25.5
12,O=C1NCC2(CCCN(Cc3ccc(F)cc3)C2)Oc2ccccc21 (stereo unspecified),46
13,CNC(=O)[C@@H]1C[C@@H](NC(=O)CCCc2cccs2)CN1C1CCOCC1,10.4
14,CCC[C@H]1CN(S(C)(=O)=O)C[C@@H]1NC(=O)c1ccc(COC)cc1,23.9
15,Cc1nc(C)n(C2CCCN(C(=O)CCOCC(C)C)C2)n1 (stereo unspecified),7.27
16,Nc1nccnc1C1CN(C(=O)c2cnccn2)CCO1 (stereo unspecified),-9.32
17,CN(C)CC1(O)CCCN(Cc2cnc(-c3ccco3)nc2)CC1 (stereo unspecified),6.28
18,Cc1nc(CN2CCN(C(C)c3nc(C4CC4)no3)CC2)no1 (stereo unspecified),-21.9
